From PubChem BioAssay AID588413 (Sanford-Burnham Center for Chemical Genomics, 2011)
Out of some 340,000 compounds screened, about 2,500 (0.74%) were called active.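 How the source made its calls: active means inhibition above about 55% (limit read from the data); inactive means the rest.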 What follows is part of a selection rich in actives, with near analogues and random picks from the rest.

test: Gli-Sufu pathway antagonists, primary screen, luciferase luminescence, Sufu-KO-LIGHT cells, uHTS (AID 588413); details: Sufu-KO-LIGHT fibroblasts, Gli luciferase reporter luminescence; at 5 µM; active compounds read high;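 further: 0% = DMSO-treated cells and 100% = wells with medium but no cells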

**Q.** With `O=[N+]([O-])c1ccc(C=NN=Cc2ccc([N+](=O)[O-])cc2)cc1` as the compound, how does the inhibition read?
**A.** The inhibition was -0.85% (inactive).

**Q.** For `Cc1ccc(-c2c[n+](CC(=O)Nc3ccccc3)c3n2CCC3)cc1`, which inhibition is on record?
**A.** The inhibition was -11.4% (inactive).

**Q.** Which inhibition does the source give for `Cc1ccc(CN(Cc2cccnc2)C(=S)Nc2cc(Cl)ccc2C)cc1` here?
**A.** Its inhibition is 12.8% (inactive).

**Q.** With `COc1ccc2sc(-c3ccc(N(C)C)cc3)c(C#CCO)c2c1` as the compound, how does the inhibition read?
**A.** Its inhibition is -3.68% (inactive).

**Q.** With `OCC1(Cc2ccccc2C(F)(F)F)CCN(Cc2cccc3cnccc23)CC1` as the compound, how does the inhibition read?
**A.** The inhibition was 25.5% (inactive).

**Q.** For `CC(=O)c1cc(NC(=O)c2ccccc2)c(=O)oc1/C=C/N(C)C`, which inhibition is on record?
**A.** Its inhibition is 8.24% (inactive).

**Q.** With `CNC(=S)NNC(=O)c1cccn(Cc2ccccc2)c1=O` as the compound, how does the inhibition read?
**A.** The inhibition was 13.9% (inactive).

**Q.** For `CCOC(=O)c1c(C)[nH]c2c1-c1ccccc1C(=O)C2=O`, which inhibition is on record?
**A.** Its inhibition is 95.8% (active).

**Q.** For `Cc1cccc(C(=O)OCC(=O)Nc2sc3c(c2C#N)CCC3)c1`, which inhibition is on record?
**A.** The inhibition was -6.89% (inactive).

**Q.** For `Cc1oc2c(c1C(=O)N1CCOCC1)C(=O)c1ccccc1C2=O`, which inhibition is on record?
**A.** Its inhibition is 87% (active).

**Q.** With `N#Cc1ccc(CN2CCN(CC(=O)Nc3ccccc3C(=O)NC3CC3)CC2)cc1` as the compound, how does the inhibition read?
**A.** Its inhibition is -0.74% (inactive).

**Q.** For `CC1(C)CC2CC(C)(CN2c2ncnc3ccc(Br)cc23)C1` (stereo not given), which inhibition is on record?
**A.** Its inhibition is 62.2% (active).

**Q.** For `CC(CN1CCC(n2nccc2NC(=O)C2CCCC2)CC1)c1ccccc1` (stereo not given), which inhibition is on record?
**A.** Its inhibition is 8.83% (inactive).

**Q.** Which inhibition does the source give for `CCN(CC)CCCN=Cc1c(O)n(-c2ccc(C)cc2)c(=O)c2ccccc12` here?
**A.** Its inhibition is -0.11% (inactive).

**Q.** With `Cc1ccc(C(CC(=O)O)NC(=O)c2ccc(S(=O)(=O)N3CCCC3)cc2)cc1` (stereo not given) as the compound, how does the inhibition read?
**A.** The inhibition was -3.63% (inactive).

**Q.** For `COc1ccc(C(=O)NCC(=O)N/N=C/c2cccnc2)cc1`, which inhibition is on record?
**A.** The inhibition was -0.02% (inactive).

**Q.** For `COc1ccc(CNc2c(CO)cnc3c2cnn3C)cc1`, which inhibition is on record?
**A.** The inhibition was 25.4% (inactive).

**Q.** For `COc1ccc(CCNC(=O)CCn2c(=O)c3ccccc3n(CC(=O)NCC3CCCO3)c2=O)cc1OC` (stereo not given), which inhibition is on record?
**A.** Its inhibition is 2.58% (inactive).

**Q.** For `CC(=O)Nc1ccc(Nc2c([N+](=O)[O-])cc(S(C)(=O)=O)cc2[N+](=O)[O-])cc1`, which inhibition is on record?
**A.** The inhibition was -0.18% (inactive).

**Q.** For `Cc1ccc(NC(=O)c2cccc(S(=O)(=O)N3CCCc4ccccc43)c2)nc1`, which inhibition is on record?
**A.** Its inhibition is -3.22% (inactive).

**Q.** For `O=C(CCN1C(=O)c2ccccc2C1=O)C1=NN[C@@H]2C(=O)N(c3ccc(F)cc3)C(=O)[C@H]12`, which inhibition is on record?
**A.** Its inhibition is 27.5% (inactive).

**Q.** For `Cc1ccc(S(=O)(=O)NCCC(c2ccccc2)c2ccccc2)cc1C(=O)O`, which inhibition is on record?
**A.** Its inhibition is -19.2% (inactive).

**Q.** For `CC1(C)CC(=O)c2c(n(S(=O)(=O)c3ccccc3)c3ccc(NS(=O)(=O)c4ccccc4)cc23)C1`, which inhibition is on record?
**A.** The inhibition was 84.1% (active).

**Q.** For `COc1ccccc1CNC(=O)C1CCN(c2nc3ccccc3o2)CC1`, which inhibition is on record?
**A.** Its inhibition is 79.4% (active).

**Q.** With `CCN(CC)S(=O)(=O)c1ccc(OC(C)C)c(N)c1` as the compound, how does the inhibition read?
**A.** The inhibition was -7.56% (inactive).

**Q.** With `C[C@@H]1NS(=O)(=O)c2cc(Cl)ccc2O[C@@H]1c1ccccc1` as the compound, how does the inhibition read?
**A.** Its inhibition is -5.11% (inactive).

**Q.** Which inhibition does the source give for `O=C1/C(=C\c2ccc([N+](=O)[O-])cc2)CS(=O)(=O)C/C1=C/c1ccc([N+](=O)[O-])cc1` here?
**A.** The inhibition was 65.4% (active).

**Q.** With `CC(=O)c1ccc(S(=O)(=O)NCCC(=O)N2CCN(c3ccccn3)CC2)cc1` as the compound, how does the inhibition read?
**A.** The inhibition was -5.24% (inactive).

**Q.** With `O=C(NCCCNC(=O)NC1CCCCC1)NC1CCCCC1` as the compound, how does the inhibition read?
**A.** Its inhibition is 0.18% (inactive).

**Q.** For `O=C(Cn1cc(C(=O)C2CC2)c2ccccc21)Nc1ccccc1Cl`, which inhibition is on record?
**A.** The inhibition was 60.8% (active).

**Q.** With `CCOC(=O)c1c(C)[nH]c(C(=O)NCCN2CCOCC2)c1C` as the compound, how does the inhibition read?
**A.** Its inhibition is 17.9% (inactive).

**Q.** With `CCOC(=O)c1ccc(NC(=O)Cc2cccs2)cc1` as the compound, how does the inhibition read?
**A.** The inhibition was -48% (inactive).

**Q.** Which inhibition does the source give for `COc1ccc(NC(=O)CCC(=O)Nc2cc(OC)c(NC(=O)c3ccco3)cc2OC)c(OC)c1` here?
**A.** The inhibition was 15.2% (inactive).

**Q.** For `CC(C)(C)c1cc(C(=O)NN)n(Cc2ccc(Cl)cc2Cl)n1`, which inhibition is on record?
**A.** Its inhibition is -3.86% (inactive).

**Q.** For `CC(C)NC(=O)C(=O)NCCN1CCN(S(=O)(=O)c2ccc(Cl)cc2)CC1`, which inhibition is on record?
**A.** The inhibition was -1.75% (inactive).

**Q.** For `Cc1ccc(S(=O)(=O)N(C)C)cc1NC(=O)C1Cc2ccccc2CN1C(=O)c1ccco1` (stereo not given), which inhibition is on record?
**A.** Its inhibition is -7.42% (inactive).

**Q.** With `CC(OC(=O)c1ccc([N+](=O)[O-])cc1)C(=O)NCC1CCCCC1` (stereo not given) as the compound, how does the inhibition read?
**A.** Its inhibition is 6.02% (inactive).

**Q.** Which inhibition does the source give for `O=C(CCNC(=O)c1ccc(Br)cc1)NCC(c1ccco1)N1CCCCC1` (stereo not given) here?
**A.** Its inhibition is 2.12% (inactive).

**Q.** With `CN(/N=C/c1ccccc1)C(=S)c1ccccc1` as the compound, how does the inhibition read?
**A.** The inhibition was 2.13% (inactive).

**Q.** With `COc1ccc(N2C(=O)/C(=C\c3ccco3)N=C2SCC(N)=O)cc1Cl` as the compound, how does the inhibition read?
**A.** Its inhibition is 5.71% (inactive).

**Q.** For `COc1ccccc1C(CNC(=O)c1cccc(NS(=O)(=O)c2ccc(Br)cc2)c1)N(C)C` (stereo not given), which inhibition is on record?
**A.** Its inhibition is 4.43% (inactive).

**Q.** With `CC[C@]12c3[nH]c4ccc(OC)cc4c3CCN1C(=O)C(CC(=O)NCc1ccco1)C[C@@H]2C(=O)N1CCN(C(=O)C2CC2)CC1` (stereo not given in full) as the compound, how does the inhibition read?
**A.** Its inhibition is -2.82% (inactive).

**Q.** For `C=CCNC(=O)COc1coc(CN2CCN(Cc3ccccc3)CC2)cc1=O`, which inhibition is on record?
**A.** The inhibition was 3.43% (inactive).

**Q.** Which inhibition does the source give for `C=CCn1cc(C(=O)NCc2ccc(Cl)cc2)c(=O)c2cc(S(=O)(=O)N(CC)CC)ccc21` here?
**A.** The inhibition was 9.9% (inactive).

**Q.** Which inhibition does the source give for `O=C(CN(C(=O)c1csnn1)c1cccc(Cl)c1)NC1CCCC1` here?
**A.** Its inhibition is -16.6% (inactive).

**Q.** For `Cc1ccc(S(=O)(=O)NC(C)C(=O)Nc2ccccc2C(=O)N2CCCC2)cc1` (stereo not given), which inhibition is on record?
**A.** Its inhibition is 95% (active).

**Q.** Which inhibition does the source give for `CC(C)Oc1ccc(C(=O)NC(C)(C)CO)cc1` here?
**A.** Its inhibition is -9.97% (inactive).

**Q.** Which inhibition does the source give for `C=CCC1(CC=C)CCCN1C(=O)c1cc(COc2ccc(-n3cncn3)cc2)on1` here?
**A.** Its inhibition is 77.8% (active).

**Q.** For `Cc1ccc(S(=O)(=O)c2nc(-c3cccs3)oc2NCc2cccnc2)cc1`, which inhibition is on record?
**A.** The inhibition was 3.04% (inactive).

**Q.** For `CCN(CC)CCNC(=O)c1ccc(NC(=O)c2cc(-c3ccncc3)nc3ccccc23)cc1`, which inhibition is on record?
**A.** The inhibition was 64.3% (active).

**Q.** With `O=C(C[C@H]1C/C=C\C[C@@H](NC(=O)OCC2c3ccccc3-c3ccccc32)C(=O)O[C@@H](c2ccccc2)CNC1=O)N[C@H](CO)Cc1ccccc1` as the compound, how does the inhibition read?
**A.** Its inhibition is 60.2% (active).

**Q.** For `COCCCN(C(=O)CSCc1ccc(C)cc1)c1c(N)n(Cc2ccccc2)c(=O)[nH]c1=O`, which inhibition is on record?
**A.** Its inhibition is -6.23% (inactive).

**Q.** Which inhibition does the source give for `O=C(Nc1ccccc1C(=O)NCC1CCCO1)c1ccccc1F` (stereo not given) here?
**A.** The inhibition was -6.12% (inactive).

**Q.** With `Cc1ccc2nc(-c3ccc(Br)cc3)cn2c1` as the compound, how does the inhibition read?
**A.** Its inhibition is 20.9% (inactive).

**Q.** For `C/C(=N/Nc1nc(-c2ccccc2)c(CC(=O)O)s1)c1ccccc1`, which inhibition is on record?
**A.** Its inhibition is -23% (inactive).

**Q.** With `CCCCCCCCn1c2c(c(=N)c3c1CCC3)CCCC2` as the compound, how does the inhibition read?
**A.** Its inhibition is 89.4% (active).

**Q.** With `CCCc1cc(=O)[nH]c(SCC(=O)c2cc(C)n(CCC)c2C)n1` as the compound, how does the inhibition read?
**A.** The inhibition was 1.52% (inactive).

**Q.** Which inhibition does the source give for `c1ccc(-n2nnnc2NC2CCCCCC2)cc1` here?
**A.** The inhibition was 8.53% (inactive).

**Q.** Which inhibition does the source give for `CC(=O)c1c(C)[nH]c(C(=O)OCC(=O)Nc2sc3c(c2C#N)CCCC3)c1C` here?
**A.** Its inhibition is 69.3% (active).

**Q.** With `Cc1ccc(-c2ccc(=O)n(CC(=O)NCCCN3CCCCC3)n2)cc1` as the compound, how does the inhibition read?
**A.** Its inhibition is 5.01% (inactive).
